NS1 function inh – blocks influenza NS1 protein function | Potency, µM (highest dose often 46.1 µM), without a hit: top-dose activity, positive = more growth | actives 0.4% (n = 270,000); also: potency is read from the fitted curve at half-maximal effect; actives are rising curves; nearly all actives have a fitted effect of over 50% in size
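Growth recovery, yeast-based: influenza A NS1 expressed in S. cerevisiae causes slow growth, and suppressors are detected by OD600. The parent strain without NS1 is used as positive control.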
Pf growth 96h – P. falciparum growth inhibition at 96 hour, primary screen for plastid delayed-death inhibitors; Potency, µM (titrated, usually from 28.7 µM), inactives show at the highest dose activity change, negative = inhibition, actives largely listed as inhibitors; actives 6.9% (n = 320,000); P. falciparum luciferase reporter growth, 96 h; active = well fitted inhibition curve with a large enough effect; inconclusive = small, poorly fitted or top-dose-only effect, or another doubt; inactive = no such curve, though single readings can be large or run the other way; also: potency is read from the fitted curve at half-maximal effect; % is scaled to controls: 0 for no effect and ±100 for the full control effect
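Luminescence readout: decreased luciferase signal marks inhibited growth of reporter-expressing P. falciparum in infected red cells (2% hematocrit, 0.05% parasitemia final), exposed to compound two generations (96 h, 37 C, 5% CO2).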
SARS PLP yeast – inhibitors of SARS-CoV papain-like protease in yeast; AID 485353; S. cerevisiae expressing SARS-CoV PLpro, growth rescue; actives 0.19% (n = 330,000); Potency, µM (top dose mostly 32.9 µM), for inactives: top-dose activity, positive = growth rescue, hits mostly activators; also: potency is read from the fitted curve at half-maximal effect; 0% is about no effect; nearly all actives have a fitted effect of over 55% in size
Pf growth 48h – inhibits P. falciparum growth in the first generation, 48 h. actives 5.9% (n = 310,000). P. falciparum luciferase growth in erythrocytes, 48 h. Potency, µM (highest dose often 28.7 µM), for the others: top-dose activity change, negative = inhibition, usual class: inhibitors; active = well fitted inhibition curve with a large enough effect; inconclusive = small, poorly fitted or top-dose-only effect, or another doubt; inactive = no such curve, though single readings can be large or run the other way; also: potency is read from the fitted curve at half-maximal effect; % is scaled to controls: 0 for no effect and ±100 for the full control effect
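Read-out is firefly luciferase luminescence from an integrated reporter in P. falciparum, so falling signal marks reduced parasite growth. Infected erythrocytes were at 2% hematocrit and 0.1% parasitemia (final) in Albumax-supplemented RPMI 1640.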
Shiga inhibitor – blocks Shiga toxin action in Vero cells; Vero cells, Shiga toxin protein synthesis inhibition reporter; inhibition, % at 38.7 µM; actives 9.2% (n = 290,000); AID 2315; in the data active = inhibition mostly above about 28%, no sharp cut-off; inactive = mostly below about 43%; also: 0% is about no effect
CHX counter – affects cycloheximide protein synthesis inhibition readout, counter-screen | cell reporter, cycloheximide protein synthesis inhibition counterscreen | max response, % | actives 12% (n = 300,000); in the data active = max response mostly above about 13%, no sharp cut-off; inactive = mostly below about 14%; also: read at 38.3 µM for the half of the compounds with a filed dose; 0% is about no effect
Active calls of the source: *; u = inconclusive; x = no result given; [ ] = dose if it differs, or a comment. The list is not random: actives were taken first. Their share in the collection is about 21%. Unless noted, calls follow the shape of the full dose curve.

SMILES | NS1 function inh | Pf growth 96h | SARS PLP yeast | Pf growth 48h | Shiga inhibitor | CHX counter
CN(C)C(=O)COc1ccc2c3c(c(=O)oc2c1)CCCC3 | -10% | 9.3µM* | 0% | 19% | x | -1
O=C(Nc1cc(Cl)ccc1-n1cncn1)C1CC1 | x | 19% | -4% | 1% | x | x
CCOc1cc(C(=O)Nc2ccc(C)cc2C)ccc1OCC(=O)N1CCCCC1 | 6% | u | -22% | u | -12 | -7
CCOc1ccccc1NC(=S)NCc1cccn1C | x | -28% | 1% | -23% | -1 | 7
CCCOc1ccc(-c2nnn(CC(=O)N3CCC(C)CC3)n2)cc1 | -2% | -5% | -15% | x | -14 | 10
O=C(COC(=O)/C=C/c1ccccc1[N+](=O)[O-])Nc1ccc(OCc2ccccc2)cc1 | 14% | 114% | 0% | 95% | 39* | 17*
Cc1ccc(SCC(Cc2ccccc2)N2CCN(C)CCC2=O)cc1 (stereo not drawn) | x | x | x | x | 2 | -2
COc1ccc(CN(C(=O)c2cc(=O)c3cc(C)cc(C)c3o2)C2CCS(=O)(=O)C2)cc1 (stereo not drawn) | -6% | u | -1% | u | -3 | -2
CC(NC(=O)c1cc(-c2cccs2)on1)c1ccccc1 (stereo not drawn) | 4% | -98% | 11% | 15% | 5 | 10
CCN(CC)C(=O)c1ccc(NC(=O)c2cccc(S(=O)(=O)N3CCN(Cc4ccccc4)CC3)c2)cc1 | x | 12µM* | 4% | 10µM* | x | x
Cc1cc(C)cc(NC(=O)Nc2ccc(-n3ccc(C(F)(F)F)n3)cc2)c1 | 11% | u | -1% | 12µM* | 29 | 11
CC1(C)CC(=O)C(C(=S)Nc2ccccc2)=C(NCCN2CCOCC2)C1 | 14% | -27% | 3% | -3% | -10 | 2
CN1C(=O)NC(c2ccccc2[N+](=O)[O-])C2=C1CC(C)(C)CC2=O (stereo not drawn) | 12% | 9.3µM* | 2% | -8%[0.00184 µM] | -13 | -3
O=C(c1ccc(Br)cc1)c1cc2ccc(O)cc2oc1=O | -83% | 8% | -7% | 21% | 25 | 10
CC(C)CCNC(=O)CCC(=O)NNc1nc2ccccc2c2nc(-c3ccccc3)nn12 | -6% | 10µM* | 20% | 15% | -3 | 5
O=C(CN1CCN(c2ccccc2O)CC1)Nc1ccccc1C(=O)NCCc1ccccc1 | x | 0% | 0% | -84% | x | x
FC(F)(F)c1cc(N2CCOCC2)nc(-c2ccccc2)n1 | 2% | 22% | -20% | 4% | -9 | -3
CCOC(=O)N/N=C\C=C\c1ccc2c(c1)OCO2 | -7% | u | -12% | 58% | 58 | 35*
CSCCC(NC(N)=O)C(=O)Nc1ccc(F)c(Cl)c1 (stereo not drawn) | 1% | 46% | 0% | -14% | -3 | -2
Cc1cc(N2CCN(C(=O)c3ccco3)CC2)n2ncnc2n1 | -1% | 0% | -7% | 0% | 12 | 0
CC(=O)Nc1ccccc1C(=O)C(=O)Nc1ccc(Cl)cc1 | x | 28% | -1% | 69% | 75* | 17*
Cc1cccc(NC(=O)NCC(c2ccc(F)cc2)N2CCN(C)CC2)c1 (stereo not drawn) | 0% | u | -2% | u | 20 | 19*
O=C([C@H](Cc1ccccc1)NS(=O)(=O)c1ccc(Cl)cc1)N1CC[C@@]2(O)CCCC[C@H]2C1 | 7% | u | 3% | 13µM* | -3 | -2
CC(C)Oc1ccc(C(CC(=O)N(C)CCC#N)c2ccc(F)cc2)cc1 (stereo not drawn) | 0% | 6% | 7% | -10% | 5 | 1
Cc1nc(=O)c(-c2ccccc2)c(C)n1-c1cccc(/C=C/C(=O)O)c1 | 1% | -12% | 1% | x | -1 | -2
SMILES | NS1 function inh | Pf growth 96h | SARS PLP yeast | Pf growth 48h | Shiga inhibitor | CHX counter
O=C(O)c1ccc(N/N=C/c2cc3c(cc2[N+](=O)[O-])OCO3)cc1 | x | 74% | 1% | 395% | 42* | 17
CSC(=[SH+])N=N/C(=C1/C=CC=CN1)c1ccccn1.[Cu][Br] | 21% | x | x | x | x | x
CCOC(=O)C1CCN(c2ncnc3c(C)csc23)CC1 | -10% | 29% | -4% | 58% | 67* | 48*
CSC(=NNC(=O)c1ccc(O)cc1)SC | -6% | -30% | 7% | x | 42* | 20
CC(C)(C)NC(=O)C(Cc1ccccc1)N1C(=O)c2ccccc2C1=O (stereo not drawn) | 8% | -2% | u | 6% | 12 | -2
COCCNC(=O)CCc1c(C)nc2c(-c3ccc(F)cc3)c(C)nn2c1C | -3% | 13µM* | -1% | x | -13 | -3
S=C(NCc1ccccc1)NCc1cccc(CNC(=S)NCc2ccccc2)c1 | -5% | 0% | u | -11% | -9 | -2
CC(C)[C@H](NC(=O)N1c2ccccc2NC(=O)[C@@H]1C(C)C)C(=O)N1CCC(C(=O)O)CC1 | 22% | -1% | 10% | 14% | 12 | 8.9*

Screening data: PubChem BioAssay, National Center for Advancing Translational Sciences (NCATS)
